Results reported in PubChem BioAssay (NCI).
About 83,000 compounds went through this panel and 20% of them were active in at least one assay; those are over-represented in the sample as a whole.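 Cell lines were cultured in 96-well plates, exposed to a single compound concentration, and assessed for percent growth 48 hours later.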 Calls of active or inactive are those of the source. How the source made its calls: active means growth percent below 10; inactive means the rest.

Each molecule was assayed on M14 melanoma (assay: NCI-60 one-dose screen, 48 h (100 = growth as untreated, 0 = no growth, -100 = all killed)). Details: 10 µM unless noted.

Row | Compound | growth
1 | COc1cc2c(c(OC)c1OC)CCC(c1cccc(NC(=O)c3ccc(Br)cc3)c1)O2 (stereo not given) | 81.3% (inactive)
2 | NC(=O)C(=O)c1ccccc1NC=O | 92.7% (inactive)
3 | NC(=O)c1cc(I)ccc1NC(=O)/C=C/c1ccccc1 | 19.2% (inactive)
4 | O=[N+]([O-])c1ccc(O)cc1Br | 96.2% (inactive)
5 | COc1ccc(OC)c(Nc2nnc(-c3ccc(O)c(OC)c3)o2)c1 | 74.6% (inactive)
6 | C=CCn1c(C)nc2ccc(Nc3nc(Nc4ccc5nc(C)n(CC=C)c5c4)c4ccccc4n3)cc21 | -88.4% (active)
7 | Cn1c(=O)cc2c3c(c(NCCCO)ccc31)C(=O)c1ccccc1-2 | 55.3% (inactive)
8 | O=S(=O)(c1ccccc1)n1cc2c(c1)-c1nc(Nc3ncccn3)sc1CC2 | 45.8% (inactive)
9 | O=S(=O)(NCCCNc1nccc(-c2c(-c3ccc(F)c(O)c3)nc3sccn23)n1)c1ccccc1 | 12.6% (inactive)
10 | C=C(C)[C@@H]1CC[C@]2(C(=O)O)CC[C@]3(C)[C@H](CC[C@@H]4[C@@]5(C)CCC(NC(=O)c6cccc(OC(C)=O)c6OC(C)=O)C(C)(C)[C@@H]5CC[C@]43C)[C@@H]12 (stereo not given in full) | -16.2% (active)
